Assay outcomes (PubChem)
Compounds with a hit are over-represented: about 21% of the library has one in this group of screens.
DRD3 agonist = activates the human D3 dopamine receptor. hit rate 0.58% among 410,000. P35462. max activation, %. D3R DiscoveRx beta-arrestin cells, luminescence, 90 min; in the data active means max activation above about 30%; further: 0% is about no effect
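Agonist mode: compounds and dopamine controls were applied to plated cells for 90 min at 37 degrees C after an overnight attachment at 1500 cells/well. Luminescent read-out followed 30 - 60 minutes at room temperature with DiscoveRx detection reagent.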
DRD3 antagonist = antagonists of human D3 dopamine receptor | D3R cells, DiscoveRx beta-arrestin luminescence, antagonist mode; stronger effect = lower value | max response, negative = inhibition, % | P35462 | hit rate 2.5% among 360,000; in the data active means max response below about -50%; inconclusive means no clear call, values can overlap the other calls; further: on the % scale 0 is the no-effect control and ±100 the full control effect
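Cells plated overnight at 1500 cells/well, then exposed to library compounds with dopamine controls for 90 minutes at 37 degrees C. DiscoveRx reagent added for 30–60 minutes at room temperature; luminescence read, quantitative HTS format.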
TDP1 cell noCPT = qHTS for Inhibitors of human tyrosyl-DNA phosphodiesterase 1 (TDP1): qHTS in cells in absence of CPT | hit rate 15% among 420,000 | DT40 Tdp1-/- hTDP1 cells, no CPT, ATP luminescence, 48 h | AID 686978, 2013 | Potency, µM (series often up to 46.2 µM), for the others: top-dose activity change, negative = growth inhibition, actives largely listed as inhibitors; further: potency means the concentration at half of the fitted maximal effect; on the % scale 0 is the no-effect control and ±100 the full control effect; nearly all actives have a fitted effect of over 55% in size
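Readout: luminescence from CellTiter-Glo after 30 min in the dark at RT. Cells: DT40 Tdp1-/- with stable hTDP1, 400/well. Exposure: compounds alone, ≥48 hr, 37 °C.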
IL-1B inflam inh = blocks inflammasome-driven IL-1 beta release | hit rate 4.7% among 360,000 | AID 743279 | THP-1 LPS/ATP IL-1B secretion, AlphaLISA, 16 h; stronger effect = lower value | activity change, % at 57.5 µM; in the data active means activity change below about -50%; inconclusive means mostly about -30% to -49%; further: on the % scale 0 is the no-effect control and ±100 the full control effect
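THP-1 cells pretreated 1 hr with compounds (up to 57.5 uM final), then stimulated with LPS (250 ng/mL final) plus ATP (1.25 mM final); secreted IL-1B measured by AlphaLISA after 16 hr, decreased signal indicating inhibition.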
ClpP mod = qHTS Assay for Activators of ClpP; hit rate 1.9% among 340,000; AID 651965, 2013; purified B. subtilis ClpP, FRET peptide cleavage, 20 min; ATP-dependent Clp protease proteolytic subunit (Bacillus subtilis (strain 168)), P80244; Potency, µM (doses to about 57.5 µM), for inactives: at the highest dose activity change, negative = active; active means well fitted falling curve with a large enough effect; inconclusive means small, poorly fitted or top-dose-only effect; inactive means no such curve, though single readings can be large or run the other way; further: potency means the concentration at half of the fitted maximal effect; the source files actives as falling curves though it sought activators and does not explain the sign; nearly all actives have a fitted effect of over 65% in size
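Purified B. subtilis ClpP, 10 microg/mL final in Tris/HCl pH8 with KCl, BSA, glycerol and Tween-20, cleaved an Abz/nitrotyrosine-quenched decapeptide. Fluorescence (ex 320, em 430) was read at 0 and 20 min at room temperature. Delta was normalized to 5.8 microM ADEP and DMSO/no-enzyme controls.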
TDP1 cell CPT = DT40-hTDP1 cell growth loss with CPT | hit rate 12% among 420,000 | chicken DT40 Tdp1-/-;hTDP1 cells + 20 nM CPT, ATP luminescence, 48 h | Potency, µM (top dose mostly 46.2 µM), inactives show at the top dose activity change, negative = growth inhibition, most hits filed as inhibitors | AID 686979; further: potency means the concentration at half of the fitted maximal effect; on the % scale 0 is the no-effect control and ±100 the full control effect; nearly all actives have a fitted effect of over 55% in size
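Chicken DT40 Tdp1-/- cells stably complemented with human TDP1 were seeded at 400 cells/well in medium containing 20 nM camptothecin, exposed to pin-transferred compounds, and grown at 37 °C for at least 48 hr. Viability was read as ATP luminescence.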
An asterisk follows results filed as active; ? = inconclusive; · = not tested or not shown; [ ] = dose if it differs, or a comment. Unless noted, the call rests on the fitted dose curve; in most records, active means well fitted inhibition curve with a large enough effect; inconclusive means small, poorly fitted or top-dose-only effect; inactive means flat fitted curve, though single readings scatter.

SMILES | DRD3 agonist | DRD3 antagonist | TDP1 cell noCPT | IL-1B inflam inh | ClpP mod | TDP1 cell CPT
Cc1ccc(S(=O)(=O)N2CCOCC2)cc1C(=O)NCc1ccccn1 | -1 | -18 | -2% | -16 | -1% | 6%
Oc1ccc(Cl)cc1CNCC1CCCO1 (configuration not stated) | 1 | ? | ? | 15 | -1% | ?
CCCCOC(=O)c1ccc(NC(=O)Cc2coc3c(C)c(C)ccc23)cc1 | 8 | · | ? | · | -4% | ?
Cc1ccc(S(=O)(=O)NNC(=O)c2cc3cc4ccccc4nc3s2)cc1 | -1 | -20 | -22% | 66 | -7% | 1%
CC1CCN(S(=O)(=O)c2ccc3c(c2)CCN3C(=O)Nc2ccccc2Br)CC1 | -6 | · | -13% | · | -2% | -34%
CN1CCN(C2=Cc3ccccc3Sc3cc(F)c(Cl)cc32)CC1 | 1 | ? | 29µM* | -62* | -4% | ?
CC1(NC(=O)CC(c2ccccc2)(c2ccccc2)c2ccccc2)CCN(CCCc2ccccc2)C1=O (configuration not stated) | 0 | -6 | 21µM* | -13 | 0% | 23µM*
CCN(CC)CCN(Cc1cc2cc(C)cc(C)c2[nH]c1=O)C(=S)NCc1ccco1 | -2 | 2 | 23µM* | 0 | -17% | 26µM*
CCC(=O)Nc1cccc(-c2ccc(N3CCC(C)CC3)nn2)c1 | 0 | -21 | 23µM* | ? | -6% | ?
Cc1cc(C)nc(/N=C(\N)Nc2ccc(S(N)(=O)=O)cc2)n1 | 3 | 10 | ? | 34 | · | -30%
COc1ccc(C2SCC(=O)N2c2nnc(C34CC5CC(CC(C5)C3)C4)s2)cc1 (configuration not stated) | -14 | -8 | ? | 2 | -19% | ?
COc1ccc(NS(=O)(=O)c2cccc(NC(=O)c3ccccn3)c2)cc1 | 4 | 20 | ? | -6 | 1% | 21µM*
CCOc1ccc2nc(N3CCCC(C(=O)Nc4ccc(OC)cc4)C3)sc2c1 (configuration not stated) | 9 | · | 12µM* | · | -3% | 15µM*
C=CCOc1ccc2ccccc2c1CNn1cn[nH]c1=S | 0 | -9 | 2% | -10 | 2% | -2%
C[C@H]1CN([C@@H](C)CO)S(=O)(=O)c2ccc(Br)cc2O[C@@H]1CN(C)C(=O)Cc1ccccc1 | 4 | 8 | ? | -13 | 0% | ?
CCOC(=O)C1=C(C)NC(=S)NC1c1ccsc1 (configuration not stated) | -1 | 9 | 16% | -8 | 0% | 0%
CCOC(=O)c1sc(S(C)=O)c2c1CCc1conc1-2 (configuration not stated) | -1 | 0 | ? | 87 | -13% | ?
COc1ccc(N2CC(c3nc(-c4cc(OC)c(OC)c(OC)c4)no3)CC2=O)cc1Cl (configuration not stated) | 3 | · | 16µM* | · | -1% | ?
CC(C)(C)OC(=O)N1CCCC(C(=O)Nc2cccc(C(=O)N3CCCCC3)c2)C1 (configuration not stated) | 0 | -12 | -24% | -22 | 1% | -17%
Cc1ccc(C2=NC(c3ccccc3)=Nc3ccc(Cl)cc3N2)cc1 | 0 | · | 23µM* | · | 2% | ?
Cc1ccc(S(=O)(=O)c2cn(C)c3cc(N4CCCC(C)C4)c(F)cc3c2=O)c(C)c1 (configuration not stated) | -6 | · | 23µM* | · | 20µM* | 23µM*
CCc1cc2c(=O)n(Cc3ccco3)c(SCc3c(C)noc3C)nc2s1 | 0 | ? | 2.9µM* | -5 | -2% | 5.8µM*
CCc1ccc(C(C(=O)NC2CCCC2)N(C(=O)c2csnn2)C2CC2)cc1 (configuration not stated) | 16 | -7 | ? | 5 | 0% | -22%
Nc1nc(COc2ccccc2C=O)nc(Nc2ccccc2)n1 | 8 | -7 | -9% | 7 | 25µM* | 5%
CN(C)c1ccc(-c2ccc3ncnc(N(C)C)c3c2)cc1 | · | · | 0.37µM* | · | · | 0.46µM*
SMILES | DRD3 agonist | DRD3 antagonist | TDP1 cell noCPT | IL-1B inflam inh | ClpP mod | TDP1 cell CPT
OCC1(CCOc2ccccc2)CCN(Cc2ccccc2OC(F)F)CC1 | -18 | 2 | ? | -79* | · | -27%
COc1ccccc1Nc1ncnc2c1nc1n2CCCC1 | 12 | · | 8.2µM* | · | 2% | 7.3µM*
CN1CCN(C(=O)C23CC4CC(C)(CC(C)(C4)C2)C3)CC1 | -21 | -71* | -36% | 8 | 1% | -1%
COc1ccc(CNc2ccccc2SC)cc1OC | 12 | 20 | ? | -5 | 1% | ?
C#CC(C)(O)C1CC(CC(=O)O)C1(C)C (configuration not stated) | 16 | 17 | -10% | -4 | · | 37%
COc1ccc(C2=NN(CN3C(=O)C(=O)c4ccccc43)C(c3cccc([N+](=O)[O-])c3)C2)cc1 (configuration not stated) | -6 | -25 | ? | -66* | · | ?
Cc1cccc(C(=O)Nc2ccc(C(=O)OCc3cc(=O)n4c5c(sc4n3)CCCC5)cc2)c1 | -9 | · | -26% | · | -6% | -15%
O=C(Nc1nc(-c2ccccn2)cs1)Nc1ccc(F)cc1F | -1 | -7 | 2.9µM* | -83* | -2% | 4.6µM*
Cc1ccc(NC(=O)Cc2c(O)c3ccccc3[nH]c2=O)c(C)c1 | 6 | -2 | -4% | 25 | · | -3%
CC(CCc1ccccc1)NC(=O)CN1CCN(Cc2ccccc2)C1=O (configuration not stated) | 31* | 26 | ? | -1 | -1% | ?
COc1cc2c(cc1NC(=O)COC(=O)[C@@H](NC(=O)c1ccccc1F)C(C)C)oc1ccccc12 | 4 | 56 | 21µM* | 0 | 5.6µM* | ?
